This excerpt belongs to a sample that is enriched for hits.
Shiga inhibitor: inhibitors of Shiga toxin in Vero cells; 290,000 compounds, 9.2% hits; inhibition, % at 38.7 µM; Vero cells, Shiga toxin protein synthesis inhibition reporter; in the data active = inhibition mostly above about 28%, no sharp cut-off; inactive = mostly below about 43%
MARV entry inh: blocks Marburg virus binding to or entry into cells; Marburg virus pseudotyped entry inhibition, cell reporter; Potency, µM (top dose mostly 37.8 µM), hits mostly inhibitors; 300,000 compounds, 1.8% hits; AID 540276; calls by dose curve; tested in HEK293 cells
Vaccinia Venus: vaccinia inhibition (Venus reporter); Vaccinia virus Venus reporter expression, fluorescence; 330,000 compounds, 0.46% hits; Potency, µM (doses to about 36.5 µM), usual class: inhibitors; AID 720580; calls by dose curve; tested in A549 cells; also: nearly all actives have a fitted effect of over 30% in size
Cycloheximide cs: affects cycloheximide protein synthesis inhibition readout, counter-screen. max response, %. 300,000 compounds, 12% hits. cell reporter, cycloheximide protein synthesis inhibition counterscreen; in the data active = max response mostly above about 13%, no sharp cut-off; inactive = mostly below about 14%; also: read at 38.3 µM for the half of the compounds with a filed dose
Lassa entry inh: inhibitors of Lassa virus binding or cell entry | Lassa virus pseudotype entry inhibition, cell reporter | Potency, µM (highest dose often 37.9 µM), most hits filed as inhibitors | 300,000 compounds, 1.2% hits | AID 540256; calls by dose curve; tested in HEK293 cells; also: nearly all actives have a fitted effect of over 50% in size
VACV mCherry inh: vaccinia inhibition (mCherry reporter); Vaccinia virus mCherry reporter infection, fluorescence; Potency, µM (doses to about 36.5 µM), hits mostly inhibitors; 310,000 compounds, 0.63% hits; AID 720579; calls by dose curve; tested in A549 cells; also: nearly all actives have a fitted effect of over 35% in size
Each line names hits and unclear results; the compound was inactive in the other large screens; ! = not active in a repeat.

COc1cc(=O)n(C)c2c(OCC3OC(C)(C)OC3(C)C)cccc12 (stereo unspecified)	Vaccinia Venus inconclusive, Cycloheximide cs 9.7, VACV mCherry inh inconclusive (no result: MARV entry inh, Lassa entry inh)
O=C1C(Cl)=C(Nc2ccc(O)cc2)C(=O)c2ccccc21	Shiga inhibitor 47.6, MARV entry inh inconclusive, Vaccinia Venus inconclusive, Cycloheximide cs 22.7, Lassa entry inh 4.47µM, VACV mCherry inh inconclusive
CCOc1cc(/C=N/NC(=O)c2cc(C)n(-c3ccc(F)cc3)c2C)ccc1O	Shiga inhibitor 87.3, Cycloheximide cs 22.4 (no result: MARV entry inh, Vaccinia Venus, Lassa entry inh, VACV mCherry inh)
O=C(COc1cccc(Br)c1)N/N=C1\CCCc2ccccc21	none
O=C(/C=C/c1ccccc1)NC(NC(=S)Nc1cccc(O)c1)C(Cl)(Cl)Cl (stereo unspecified)	MARV entry inh inconclusive, Vaccinia Venus inconclusive, Lassa entry inh inconclusive, VACV mCherry inh inconclusive
COc1ccc(Nc2nc(-c3ccc4c(c3)NC(=O)CO4)cs2)cc1	Shiga inhibitor 128, Cycloheximide cs 27, Lassa entry inh inconclusive, VACV mCherry inh inconclusive
CCCCCCOc1ccc(N2C(=O)CC(N(CCc3ccc(S(N)(=O)=O)cc3)C(C)=O)C2=O)cc1 (stereo unspecified)	none
CCCCNC(=S)NNC(=O)c1nn(C)c(C)c1Cl	Shiga inhibitor 73.7, Cycloheximide cs 28.8
CCN(Cc1ccccc1)Cc1ccc(OCc2ccccc2)c(OC)c1	none (no result: MARV entry inh, Vaccinia Venus, Lassa entry inh, VACV mCherry inh)
COc1ccc(OC)c(NC(=O)C(Cc2ccccc2)NS(=O)(=O)c2ccc3c(c2)CCC(=O)N3)c1 (stereo unspecified)	Lassa entry inh inconclusive (no result: Shiga inhibitor, Cycloheximide cs)
CSc1ccc(/C=N/N2CCN(Cc3ccc(Cl)cc3)CC2)cc1	VACV mCherry inh inconclusive
Cc1csc(NC(=O)c2ccccc2[N+](=O)[O-])n1	none (no result: Vaccinia Venus, VACV mCherry inh)
COc1cc(/C=N/N(C)c2ccccc2)cc(Cl)c1O	Cycloheximide cs 38, Lassa entry inh inconclusive
Cc1cc(N/N=C/c2cccc(Cl)c2)nc(-n2nc(C)cc2C)n1	MARV entry inh inconclusive, Vaccinia Venus inconclusive, Lassa entry inh inconclusive, VACV mCherry inh inconclusive
CCCCCCC[n+]1c(/C=C/c2ccc(N(C)C)cc2)sc2ccccc21	VACV mCherry inh inconclusive (no result: Shiga inhibitor, MARV entry inh, Cycloheximide cs, Lassa entry inh)
Cc1ccc(C(CC(=O)N2CCCC2)c2ccccc2)c(O)c1C (stereo unspecified)	none (no result: VACV mCherry inh)
N=C1SC(c2ccccc2)C(=O)N1c1ncc(Cc2ccccc2)s1 (stereo unspecified)	Shiga inhibitor 56, MARV entry inh inconclusive, Cycloheximide cs 18, Lassa entry inh inconclusive
NS(=O)(=O)c1ccc(N/C=C\C(=O)c2ccc(F)cc2)cc1	Shiga inhibitor 65, MARV entry inh inconclusive, Cycloheximide cs 29
O=C(O)c1cc(N/N=C/c2ccc(N3CCOCC3)s2)ccc1Cl	Shiga inhibitor 64, Cycloheximide cs 45
O=C(/C=C/c1cccc(C(F)(F)F)c1)OCC(=O)N1CCN(c2ccccc2)CC1	none (no result: Shiga inhibitor, Cycloheximide cs)
C/C(=N\Nc1cccc([N+](=O)[O-])c1)c1cc(F)ccc1O	Shiga inhibitor 109, Cycloheximide cs 47 (no result: MARV entry inh, Vaccinia Venus, Lassa entry inh, VACV mCherry inh)
COCC(=O)Nc1cc(C(=O)N2CC3(C)CC2CC(C)(C)C3)c2c(c1)nc(-c1ccncc1)n2C (stereo unspecified)	none (no result: Shiga inhibitor, MARV entry inh, Cycloheximide cs, Lassa entry inh)
C/C(=N\Nc1cccc([N+](=O)[O-])c1)c1ccccc1O	Shiga inhibitor 73, MARV entry inh inconclusive, Cycloheximide cs 33
Cc1ccc(NC(=O)CSc2nccn2Cc2ccccc2)cc1C	Cycloheximide cs 48, Lassa entry inh inconclusive (no result: VACV mCherry inh)
C(=N\Nc1nc2ccccc2[nH]1)/c1ccc2c(c1)OCCO2	Cycloheximide cs 28 (no result: MARV entry inh, Vaccinia Venus, Lassa entry inh, VACV mCherry inh)
CCCC(=O)Nc1ccc2c(c1)Cc1ccccc1-2	Shiga inhibitor 119, Cycloheximide cs 28 (no result: MARV entry inh, Vaccinia Venus, Lassa entry inh, VACV mCherry inh)
COc1cc(/C=C/c2nc(C#N)c(N3CCC(C)CC3)o2)cc(OC)c1OC	none (no result: Shiga inhibitor, Cycloheximide cs)
Nc1cc(N)cc(-c2nc3ccccc3o2)c1	none (no result: Shiga inhibitor, MARV entry inh, Cycloheximide cs, Lassa entry inh)
CCc1cccc2c(C(=S)N3CCOCC3)c[nH]c12	MARV entry inh inconclusive
Cc1c(C(=O)c2cccc3ccccc23)c2cccc3c2n1[C@H](CN1CCOCC1)CO3	MARV entry inh 8.9µM, Vaccinia Venus inconclusive, Lassa entry inh 21µM (no result: Shiga inhibitor, Cycloheximide cs)
CN[C@@H]1C[C@H](c2ccc(Cl)c(Cl)c2)c2ccccc21	MARV entry inh 4.6µM (no result: Shiga inhibitor, Vaccinia Venus, Cycloheximide cs, Lassa entry inh, VACV mCherry inh)
CC(C)c1ccc(CNc2ccc(N3CCOCC3)cc2)cc1	Lassa entry inh inconclusive
CCn1ccc2cc(S(=O)(=O)N3CCCN(C(=O)Nc4ccccc4C(F)(F)F)CC3)ccc21	none (no result: Shiga inhibitor, MARV entry inh, Cycloheximide cs)
CC(=O)NC(c1ccc(C)cc1)c1cc([N+](=O)[O-])c2cccnc2c1O (stereo unspecified)	MARV entry inh inconclusive, Vaccinia Venus inconclusive, Lassa entry inh inconclusive, VACV mCherry inh 13µM
COc1ccc(-c2cn3cc(C(=O)NN)ccc3n2)cc1	Shiga inhibitor 42, MARV entry inh inconclusive, Vaccinia Venus inconclusive, Cycloheximide cs 24, Lassa entry inh inconclusive, VACV mCherry inh inconclusive
OC1(c2ccccc2)CC(c2ccccc2)c2ccccc2O1 (stereo unspecified)	MARV entry inh inconclusive, Lassa entry inh inconclusive, VACV mCherry inh inconclusive (no result: Shiga inhibitor, Cycloheximide cs)
COc1ccc(-c2cc(=O)c3ccccc3s2)cc1	Shiga inhibitor 93, MARV entry inh inconclusive, Cycloheximide cs 29
S=C(Cc1ccccc1)NCCc1ccccc1	none (no result: Shiga inhibitor, MARV entry inh, Cycloheximide cs, Lassa entry inh)
COc1ccc(N2CCN(c3oc(/C=C/c4ccccc4OC)nc3C#N)CC2)cc1	none (no result: Shiga inhibitor, Cycloheximide cs)
CC1CCN(S(=O)(=O)c2ccc(C(=O)N3CCN(c4ccccc4F)CC3)cc2)CC1	none
CCn1c(=O)c2sccc2n2c(CCC(=O)Nc3cc(C)cc(C)c3)nnc12	MARV entry inh inconclusive (no result: Shiga inhibitor, Cycloheximide cs)
CSc1ccccc1NC(=O)c1cc(-c2cccs2)on1	Shiga inhibitor 56, MARV entry inh inconclusive (no result: Vaccinia Venus, VACV mCherry inh)
O=C(NC1CC1)C1CCN(c2nc3ccccc3s2)CC1	Shiga inhibitor 63, MARV entry inh inconclusive, Cycloheximide cs 23
COc1ccc(-c2noc(CCC(=O)Nc3cc(Cl)c(OC)cc3OC)n2)cc1	Shiga inhibitor 46, MARV entry inh inconclusive, Vaccinia Venus inconclusive, Cycloheximide cs 41 (no result: VACV mCherry inh)
O=C(c1ccccc1)c1coc2ccc(O)c(Cl)c12	Shiga inhibitor 118, Cycloheximide cs 67
Cn1c(N=NC(=O)c2ccccc2)c(O)c2ccccc21	Shiga inhibitor 33, MARV entry inh inconclusive, Cycloheximide cs 43, Lassa entry inh inconclusive
COc1ccc(CCC(=O)NNC(=O)Nc2ccc(C(C)C)cc2)cc1	none
COc1ccccc1N1CCN(/N=C/c2ccc([N+](=O)[O-])cc2)CC1	Cycloheximide cs 21 (no result: MARV entry inh, Vaccinia Venus, Lassa entry inh, VACV mCherry inh)
CSc1nsc(SCC(=O)N2CCc3ccccc32)n1	none (no result: VACV mCherry inh)
CCC(C)Sc1cccc(-c2nc3cc(C)ccn3c2NC2CCCCC2)c1 (stereo unspecified)	Vaccinia Venus inconclusive, VACV mCherry inh 7.9µM! (no result: Shiga inhibitor, MARV entry inh, Cycloheximide cs, Lassa entry inh)
COCCn1c(C)cc(C(=O)CN2C(=O)NC3(CCCCCCC3)C2=O)c1C	Shiga inhibitor 93, MARV entry inh inconclusive, Cycloheximide cs 52
CCn1c2ccccc2c2cc(/C=N/n3c(-c4cc(C)[nH]n4)n[nH]c3=S)ccc21	MARV entry inh 5µM, Lassa entry inh inconclusive
Cc1ccc(C(=O)CNc2ccc(C)cc2C)cc1	Cycloheximide cs 13 (no result: Shiga inhibitor)
O=C(Nc1ccc(S(=O)(=O)N2CCc3ccccc32)cc1)c1ccco1	Lassa entry inh 7.3µM, VACV mCherry inh inconclusive
C#CC[N+](C)(C)CCCCCCCCC	MARV entry inh inconclusive, Vaccinia Venus inconclusive, VACV mCherry inh 11µM
CCC1(c2ccc(Cl)cc2)NC(=S)N(c2ccc(C)c(C)c2)N1 (stereo unspecified)	none (no result: MARV entry inh, Vaccinia Venus, Lassa entry inh, VACV mCherry inh)
